Test results published in PubChem BioAssay.
The source made the active and inactive calls.

Assays:
[1] = binders of probe aFSTL3 on microarray, primary screen, stem cell growth factor project, biochemical, small-molecule microarray, fluorescence 635/667 (AID 1064); conditions: higher = more signal;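 further: measures binding of the biotinylated anti-FSTL3 antibody to printed compounds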
[2] = binders from COS7 lysate, DM2A8 probe, primary screen, torsin A project, cell lysate, small-molecule microarray, fluorescence 635/667 (AID 1065); conditions: higher = more signal, COS7 lysate expressing mutant human TOR1A
[3] = binders of probe aFGF2 on microarray, primary screen, stem cell growth factor project, biochemical, small-molecule microarray, fluorescence 635/667 (AID 1067); conditions: higher = more signal;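 further: measures binding of biotinylated aFGF2 protein to printed compounds on slides; z-score merges feature fluorescence and signal-to-noise across triplicate slides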
[4] = binders of probe aFGF10 on microarray, primary screen, stem cell growth factor project, biochemical, small-molecule microarray, fluorescence 635/667 (AID 1071); conditions: higher = more signal;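 further: score merges 667 nm spot intensity and signal to noise from triplicate slides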
[5] = target: Neurogenic locus notch homolog protein 2 (Homo sapiens) (UniProt Q04721); assay: Notch2 binders on small-molecule microarrays, primary screen, biochemical, small-molecule microarray, 635 nm fluorescence, stem cell growth factors (AID 1073); conditions: Notch2 binding, higher = more signal
[6] = target: Pro-neuregulin-1, membrane-bound isoform (Homo sapiens) (UniProt Q02297); assay: NRG1 binders on small-molecule microarrays, primary screen, psychiatric disease protein project, biochemical, small-molecule microarray, fluorescence 635/667 (AID 1075); conditions: NRG1 binding, 635 nm fluorescence, higher = more signal;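 further: score combines 667 nm spot fluorescence with signal to noise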
Sequence of Pro-neuregulin-1, membrane-bound isoform (Homo sapiens) (Q02297 whole entry, looked up, the tested form may be a part, canonical isoform): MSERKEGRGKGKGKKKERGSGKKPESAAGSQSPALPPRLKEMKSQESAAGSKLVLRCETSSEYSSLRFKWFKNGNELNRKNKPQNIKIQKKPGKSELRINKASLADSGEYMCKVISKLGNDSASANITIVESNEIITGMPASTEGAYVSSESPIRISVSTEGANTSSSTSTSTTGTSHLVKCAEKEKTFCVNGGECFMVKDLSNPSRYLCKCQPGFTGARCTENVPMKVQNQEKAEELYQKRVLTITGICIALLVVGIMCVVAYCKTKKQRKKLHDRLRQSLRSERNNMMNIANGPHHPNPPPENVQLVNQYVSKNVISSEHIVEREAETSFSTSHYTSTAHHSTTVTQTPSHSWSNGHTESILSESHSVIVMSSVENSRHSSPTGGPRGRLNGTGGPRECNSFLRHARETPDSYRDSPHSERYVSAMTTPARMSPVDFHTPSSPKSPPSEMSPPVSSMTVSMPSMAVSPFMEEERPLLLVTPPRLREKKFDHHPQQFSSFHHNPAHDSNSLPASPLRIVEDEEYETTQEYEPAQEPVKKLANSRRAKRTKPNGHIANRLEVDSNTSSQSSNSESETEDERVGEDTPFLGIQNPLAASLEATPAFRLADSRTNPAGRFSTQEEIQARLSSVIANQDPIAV

[7] = tested on: Neuregulin-1 EGF-like domain; assay: binders of neuregulin-1 EGF-like domain, primary screen, biochemical, small-molecule microarray, 635 nm fluorescence (AID 1081); conditions: small-molecule microarray binding, higher = more signal;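 further: binding of the protein to compounds printed on small-molecule microarray slides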
[8] = FRG1 promoter luciferase signal modulators, primary screen, FRG1 inhibition for FSHD, cell-based, C2C12 myotubes, firefly/Renilla luciferase, luminescence (AID 1084); conditions: higher = more signal, called active from +8 up or from −8 down
[9] = binders of probe aFST on microarray, primary screen, stem cell growth factor project, biochemical, small-molecule microarray, fluorescence 635/667 (AID 1086); conditions: higher = more signal;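 further: score merges 667 nm fluorescence with signal-to-noise of each printed compound spot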
[10] = binders of probe aHhip on microarray, primary screen, stem cell growth factor project, biochemical, small-molecule microarray, fluorescence 635/667 (AID 1087); conditions: higher = more signal;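 further: score merges spot fluorescence at 667nm with spot signal to noise ratio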
[11] = tested on: PRMT1 (protein arginine N-methyltransferase 1); assay: PRMT1 binders on small-molecule microarrays, primary screen, biochemical, small-molecule microarray, 635 nm fluorescence (AID 1088); conditions: small-molecule microarray binding, higher = more signal;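 further: binding of Prmt1 protein to compounds spotted on small-molecule microarray slides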
[12] = yeast growth modulation, basal conditions, primary screen, YJM789 clinical isolate, OD600, 24 h (AID 1089);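 further: growth of clinical yeast isolate S. cerevisiae YJM 789 seeded 1000 cells per well; test concentration not given here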; conditions: S. cerevisiae YJM789 growth, higher = more signal, called active from +8 up or from −8 down
[13] = fission yeast growth modulation, primary screen, strain 972, OD600, 24 h, no modulator (AID 1090);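 further: basal condition with compound alone and no growth modifier present; test concentration not given here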; conditions: S. pombe 972 growth, higher = more signal, called active from +8 up or from −8 down
[14] = S. cerevisiae growth modulation with rapamycin, primary screen, strain BY4716, OD600, 96 h (AID 1091); conditions: higher = more signal, called active from +8 up or from −8 down; further: test concentration not given here
[15] = target: Torsin-1A-interacting protein 2 (Homo sapiens) (UniProt Q8NFQ8); assay: LULL1 binders on small-molecule microarray, primary screen, cell lysate, human LULL1 lysate, 635/667 nm fluorescence (AID 1092); conditions: hLULL1 lysate binding, 635 nm fluorescence, higher = more signal;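 further: probe is lysate of COS7 cells overexpressing human LULL1; score merges per-feature 667 nm fluorescence with signal-to-noise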
Sequence of Torsin-1A-interacting protein 2 (Homo sapiens) (Q8NFQ8 whole entry, looked up): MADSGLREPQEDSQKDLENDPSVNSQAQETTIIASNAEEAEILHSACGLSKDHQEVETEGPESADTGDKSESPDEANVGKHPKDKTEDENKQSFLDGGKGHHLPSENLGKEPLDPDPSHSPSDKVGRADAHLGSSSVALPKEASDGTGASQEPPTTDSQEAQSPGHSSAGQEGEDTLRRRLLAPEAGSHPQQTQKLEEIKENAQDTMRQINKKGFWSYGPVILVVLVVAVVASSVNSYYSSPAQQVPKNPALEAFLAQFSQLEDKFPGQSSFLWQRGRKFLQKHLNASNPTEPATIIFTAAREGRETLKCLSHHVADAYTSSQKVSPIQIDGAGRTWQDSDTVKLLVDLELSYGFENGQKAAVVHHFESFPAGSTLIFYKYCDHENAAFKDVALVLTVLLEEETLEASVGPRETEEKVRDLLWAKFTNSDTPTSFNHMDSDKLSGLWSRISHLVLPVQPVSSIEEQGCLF

[16] = E. coli growth modulation, two-sided OD650, primary screen, E. coli filamentation project, strain DRC41, 24 h (AID 1093); conditions: OD650, 24 h, higher = more signal, called active from +8 up or from −8 down;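 further: MC1000 strain lacking acrAB efflux and sulA so SOS filamentation is blocked; test concentration not given here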
[17] = small-molecule microarray binders of probe aLefty2, primary screen, biochemical, biotinylated probe, 635/667 nm fluorescence (AID 1094); conditions: higher = more signal;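 further: score merges spot fluorescence near 667 nm with spot signal-to-noise ratio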
[18] = tested on: Noggin (protein binding on small-molecule microarray); assay: Noggin binders on small-molecule microarray, primary screen, biochemical, 635/667 nm fluorescence (AID 1095); conditions: 635 nm fluorescence, higher = more signal;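 further: score merges 667 nm feature fluorescence with signal to noise over triplicate slides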
[19] = target: Neurogenic locus notch homolog protein 3 (Homo sapiens) (UniProt Q9UM47); assay: NOTCH3 binders on small-molecule microarray, primary screen, biochemical, 635/667 nm fluorescence (AID 1096); conditions: NOTCH3 binding, 635 nm fluorescence, higher = more signal
Sequence of Neurogenic locus notch homolog protein 3 (Homo sapiens) (Q9UM47 whole entry, looked up): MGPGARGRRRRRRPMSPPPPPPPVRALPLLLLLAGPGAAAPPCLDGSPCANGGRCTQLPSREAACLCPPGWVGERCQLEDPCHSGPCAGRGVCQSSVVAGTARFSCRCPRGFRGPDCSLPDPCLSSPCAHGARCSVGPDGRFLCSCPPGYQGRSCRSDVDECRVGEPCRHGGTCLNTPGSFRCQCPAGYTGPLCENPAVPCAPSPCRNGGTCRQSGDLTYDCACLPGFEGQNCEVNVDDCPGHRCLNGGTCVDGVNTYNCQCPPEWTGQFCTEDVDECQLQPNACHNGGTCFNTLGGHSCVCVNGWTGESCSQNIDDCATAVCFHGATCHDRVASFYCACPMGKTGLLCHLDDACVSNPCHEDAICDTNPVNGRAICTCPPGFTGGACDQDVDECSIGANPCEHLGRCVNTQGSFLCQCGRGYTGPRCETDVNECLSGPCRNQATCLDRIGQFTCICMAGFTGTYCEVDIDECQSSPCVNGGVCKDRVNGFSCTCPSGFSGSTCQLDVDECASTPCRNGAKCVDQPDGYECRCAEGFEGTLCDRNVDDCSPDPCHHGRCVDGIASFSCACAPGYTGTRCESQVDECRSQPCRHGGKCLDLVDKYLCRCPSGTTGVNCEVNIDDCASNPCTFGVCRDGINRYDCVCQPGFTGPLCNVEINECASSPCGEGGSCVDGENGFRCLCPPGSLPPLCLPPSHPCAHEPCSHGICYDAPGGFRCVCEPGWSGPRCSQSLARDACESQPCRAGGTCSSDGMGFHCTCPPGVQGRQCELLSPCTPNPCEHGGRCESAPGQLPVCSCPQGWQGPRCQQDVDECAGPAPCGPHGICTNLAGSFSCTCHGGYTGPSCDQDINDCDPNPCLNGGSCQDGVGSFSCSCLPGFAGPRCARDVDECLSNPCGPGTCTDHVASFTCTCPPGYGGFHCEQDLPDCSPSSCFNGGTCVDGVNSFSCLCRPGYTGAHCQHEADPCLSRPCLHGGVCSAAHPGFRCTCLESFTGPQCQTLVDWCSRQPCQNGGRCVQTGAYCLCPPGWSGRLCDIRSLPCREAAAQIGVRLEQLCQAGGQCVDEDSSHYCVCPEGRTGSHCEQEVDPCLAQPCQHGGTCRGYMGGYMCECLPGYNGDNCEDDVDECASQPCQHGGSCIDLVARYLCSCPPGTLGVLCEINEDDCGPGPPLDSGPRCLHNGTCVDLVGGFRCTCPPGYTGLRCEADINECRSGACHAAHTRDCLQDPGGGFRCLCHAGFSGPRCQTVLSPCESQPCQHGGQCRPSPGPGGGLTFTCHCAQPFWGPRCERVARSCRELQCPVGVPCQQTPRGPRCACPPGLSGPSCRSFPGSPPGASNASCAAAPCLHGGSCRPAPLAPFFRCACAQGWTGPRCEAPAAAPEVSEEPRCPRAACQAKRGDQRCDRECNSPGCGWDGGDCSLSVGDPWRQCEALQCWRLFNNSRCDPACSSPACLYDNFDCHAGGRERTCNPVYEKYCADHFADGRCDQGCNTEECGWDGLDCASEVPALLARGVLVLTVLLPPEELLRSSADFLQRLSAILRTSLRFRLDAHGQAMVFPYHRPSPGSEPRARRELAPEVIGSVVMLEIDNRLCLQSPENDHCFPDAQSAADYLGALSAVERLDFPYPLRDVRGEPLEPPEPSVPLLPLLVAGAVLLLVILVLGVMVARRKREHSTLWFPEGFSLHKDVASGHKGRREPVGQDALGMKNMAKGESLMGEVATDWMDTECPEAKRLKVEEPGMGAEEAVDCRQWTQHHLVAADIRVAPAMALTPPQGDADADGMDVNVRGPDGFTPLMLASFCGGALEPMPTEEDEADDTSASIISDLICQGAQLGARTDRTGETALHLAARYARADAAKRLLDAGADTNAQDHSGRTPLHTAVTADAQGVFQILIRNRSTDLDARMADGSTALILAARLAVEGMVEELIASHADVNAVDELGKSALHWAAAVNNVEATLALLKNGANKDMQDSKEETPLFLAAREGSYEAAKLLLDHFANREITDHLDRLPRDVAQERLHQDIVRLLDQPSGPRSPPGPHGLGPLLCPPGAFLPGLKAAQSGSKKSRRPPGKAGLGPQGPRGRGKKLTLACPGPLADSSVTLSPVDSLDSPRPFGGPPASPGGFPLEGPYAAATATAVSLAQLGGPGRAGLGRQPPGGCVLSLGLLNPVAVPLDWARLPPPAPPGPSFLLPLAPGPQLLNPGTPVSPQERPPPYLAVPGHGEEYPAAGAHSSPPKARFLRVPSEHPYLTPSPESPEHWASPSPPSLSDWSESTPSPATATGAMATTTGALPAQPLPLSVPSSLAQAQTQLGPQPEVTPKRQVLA

[20] = small-molecule microarray binders of probe aEGFR, primary screen, biochemical, biotinylated probe, 635/667 nm fluorescence (AID 1097); conditions: higher = more signal;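 further: probe is a biotinylated anti-EGFR antibody binding compounds printed on slides; score combines fluorescence near 667 nm and signal to noise of each spot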

SMILES	composite z-score [1]	composite z-score [2]	composite z-score [3]	composite z-score [4]	composite z-score [5]	composite z-score [6]	composite z-score [7]	z-score [8]	composite z-score [9]	composite z-score [10]	composite z-score [11]	z-score [12]	z-score [13]	z-score [14]	composite z-score [15]	z-score [16]	composite z-score [17]	composite z-score [18]	composite z-score [19]	composite z-score [20]
COc1ccc([Si](C)(C)[C@@H]2[C@@H](CC(=O)N(CCO)Cc3ccccc3)O[C@]3(C(=O)N(Cc4cccc(I)c4)c4ccccc43)[C@H]2C)cc1	2.68	1.17	-0.0422	0.396	0.779	0.496	1.13	-0.939 (inactive)	0.42	0.572	1.46	-0.0171 (inactive)	1.27 (inactive)	3.46 (inactive)	0.444	0.645 (inactive)	0.0553	1.51	1.07	0.0102
CCOC(=O)C[C@H]1[C@H](OC(=O)c2ccccc2-c2ccccc2)[C@@H](NC(=O)CC(C)C)c2cc(OCCCO)ccc2N1C(=O)c1ccccc1	-0.565	0.115	-0.0632	0.351	0.527	0.092	0.606	0.077 (inactive)	0.324	-0.137	0.768	-0.959 (inactive)	-0.613 (inactive)	-1.52 (inactive)	0.583	0.482 (inactive)	-0.0859	1.3	1.09	-0.159
O=C(CS)NCCCCCCNC(=O)[C@H]1C[C@H]2C(=O)NCC(=O)N2[C@H]1c1cccc(OCCO)c1	-0.0511	0.0436	-0.0488	0.22	0.166	1.36	1.36	0.525 (inactive)	0.0909	0.0024	0.863	-0.573 (inactive)	-0.372 (inactive)	0.585 (inactive)	2.47	1.25 (inactive)	0.0657	0.6	0.471	-0.0612
COc1ccc(CCNC(=O)[C@@H]2c3ccccc3C(=O)N(Cc3cc(F)cc(C(F)(F)F)c3)[C@H]2c2ccc(CO)cc2)cc1	1.65	0.705	0.272	0.235	0.158	1.17	0.975	-1.36 (inactive)	2.49	-0.251	1.54	-0.0253 (inactive)	-0.131 (inactive)	0.142 (inactive)	2.21	1.02 (inactive)	0.159	0.415	0.195	0.179
O=C1OCC=C[C@H]2OC34C=CCN(Cn5nnc6ccccc65)C(=O)[C@H]3N(CCO)C(=O)[C@@H]4[C@@H]12 (stereo not given in full)	0.645	1.9	-0.129	-0.749	-1.45	0.864	0.579	0.13 (inactive)	-0.406	-0.139	0.551	0.936 (inactive)	0.159 (inactive)	0.294 (inactive)	2.55	-0.55 (inactive)	-0.0368	-1.88	-0.481	-0.171
O=C1O[C@H](c2ccccc2)[C@H](c2ccccc2)N2[C@H]1[C@@H](C(=O)O)[C@]1(C(=O)Nc3ccc(C#CC4(O)CCCCCC4)cc31)[C@H]2c1ccccc1OCCO	-0.304	1.43	0.0322	0.85	1.11	0.278	1.19	-0.283 (inactive)	0.39	0.781	1.56	2.68 (inactive)	-0.155 (inactive)	0.247 (inactive)	2.27	1.47 (inactive)	0.366	0.621	1.11	0.494
CC(C)(C)OC(=O)CC[C@]1(C(N)=O)N=C(c2ccc(OCCCO)cc2)O[C@H]1c1ccccc1N=[N+]=[N-]	0.365	-0.434	-0.0088	0.396	0.9	1.73	1.48	6.25 (inactive)	0.616	0.213	0.138	1.37 (inactive)	0.138 (inactive)	0.467 (inactive)	2.75	0.626 (inactive)	0.0598	-0.165	0.206	0.141
CC(C)C[C@@H]1NC(=O)[C@@H]2C[C@H](C(=O)NCCCCCCNC(=O)CS)[C@H](c3ccc(O)cc3)N2C1=O	-0.0857	1.48	-0.0202	0.938	0.604	1.35	1.37	0.0812 (inactive)	0.694	-0.0346	1.53	0.279 (inactive)	0.101 (inactive)	0.971 (inactive)	2.93	1.27 (inactive)	0.0277	1.26	1.11	0.0886
COC(=O)C(CC#Cc1ccc2c(c1)[C@]1(C(=O)N2)[C@H](C(=O)N2CCCCCCC2)[C@H]2C(=O)O[C@H](c3ccccc3)[C@H](c3ccccc3)N2[C@@H]1c1ccc(OCCO)cc1)C(=O)OC	3.58	2.87	0.941	1.37	1.75	2.94	1.33	1.91 (inactive)	3.35	2.77	1.52	-0.0902 (inactive)	0.563 (inactive)	1.28 (inactive)	5.35	0.149 (inactive)	1.79	2.35	1.01	1.38
CC[C@@H](O[Si](C#C[Si](C(C)C)(C(C)C)C(C)C)(C(C)C)C(C)C)c1cn([C@H](C)c2ccccc2)nn1	-0.51	0.488	-0.0797	0.663	0.728	0.284	0.739	-0.0777 (inactive)	0.129	0.115	0.991	0.685 (inactive)	0.0803 (inactive)	0.529 (inactive)	0.382	0.612 (inactive)	-0.148	0.391	0.785	-0.0332
